# ± gives the uncertainty stated by the source.
# System: Caenorhabditis elegans N2 (wild type)
# Assay: animals with crystals or spheres in anterior pharynx; higher = more object (crystal/sphere) accumulation
# Settings: 30 µM; 48 h; genotype: wild type N2; stage: L1 start
# Description: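 Synchronized wild-type (N2) C. elegans L1 larvae (50 per well) were incubated in liquid NGM with E. coli HB101 and 30 uM of each wactive for 48 h. Live worms were scored by DIC and polarized-light microscopy for birefringent crystals or non-birefringent spheres in the anterior pharynx. At least 3 biological replicates were run with at least 20 worms each; the value is the mean % of animals carrying objects.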
row,Structure (SMILES),animals
1,c1ccc(CSc2nnc(-c3ccccc3)o2)cc1 [wact-38],95.5 ± 3%
2,O=[N+]([O-])c1ccc(N2CCN(CC3CC4C=CC3C4)CC2)cc1 (stereo not drawn) [wact-46],0%
3,O=[N+]([O-])c1ccc(N2CCN(CC3CCCCC3)CC2)cc1 [wact-45],0%
4,Cc1ccc(-c2cnc(-c3ccncc3)o2)cc1 [wact-23],0%
5,CCC1CCC(N2CCN(c3ccc([N+](=O)[O-])cc3)CC2)CC1 (stereo not drawn) [wact-6],3.24 ± 3%
6,O=C(Nc1cccc(Cl)c1)N1CCN(c2ccc([N+](=O)[O-])cc2)CC1 [wact-31],0%
7,Fc1ccc(-c2cn3ccsc3n2)cc1 [wact-433],0%
8,CCCc1nc(-c2ccc(-c3ccc(F)cc3)cc2)no1 [wact-390],88.33 ± 0.88%
9,Clc1ccc(-c2cn3ccsc3n2)cc1 [wact-1],0%
10,O=[N+]([O-])c1ccc(N2CCN(CC3CC=CCC3)CC2)cc1 (stereo not drawn) [wact-47],0%
11,CCSc1nnc(-c2ccc(Cl)cc2Cl)o1 [wact-4],0%
12,c1ccc2nc(-c3nc4ccccc4o3)ccc2c1 [wact-40],12.5 ± 2.8%
13,Brc1ccc(-c2nnc(-c3ccccc3)o2)cc1 [wact-425],34.5 ± 9.2%
14,C=CCSc1nnc(-c2ccc(Cl)cc2Cl)o1 [wact-5],0%
15,COc1ccccc1CNC(=O)c1ccccc1I [wact-402],0%
16,O=[N+]([O-])c1ccc(CSc2ccc(Cl)cc2)cc1 [wact-3],52.6 ± 13%
17,O=[N+]([O-])c1ccc(-n2ccc3ccccc32)cc1 [wact-213],40.3 ± 22%
18,O=C1CC(N2CCN(c3ccc([N+](=O)[O-])cc3)CC2)C(=O)N1c1ccccc1F (stereo not drawn) [wact-56],0%
19,COc1ccc(C=Cc2ccccn2)cc1 [wact-622],0%
20,c1ccc(-c2noc(-c3cccs3)n2)cc1 [wact-7],0%
21,O=C(c1ccc(Br)cc1)N1CCN(c2ccc([N+](=O)[O-])cc2)CC1 [wact-381],99.5 ± 0.5%
22,CCOc1ccc(-c2cnc3ccccc3n2)cc1 [wact-24],69.5 ± 6.4%
23,O=C(Nc1ccc(I)cc1)c1ccco1 [wact-27],10 ± 8.3%
24,O=C(NCCCCc1ccccc1)c1ccccc1F [wact-400],0%
25,Cc1ccccc1C(=O)NCCc1ccccc1 [wact-406],0%
26,c1csc(-c2cnc3ccccc3n2)c1 [wact-21],0%
27,Ic1cccc(-c2nnc(-c3ccccc3)o2)c1 [wact-51],51.5 ± 14%
28,O=C(Nc1ccc(-c2nc3ccccc3s2)cc1)c1ccccc1F [wact-415],100%

# From the supplement of paper PMC6718421
